Among the data in PubChem BioAssay (NCATS) are Potency values, retold here.

Results filed as inconclusive are left out. Where a call stands in place of a potency, no number is given. Activity calls are given as the source filed them. Calls come from the whole dose curve; as a rule, active = well fitted inhibition curve with a large enough effect; inconclusive = small, poorly fitted or top-dose-only effect; inactive = flat fitted curve, though single readings scatter.

The assay deals with Calcium and integrin-binding protein 1 (Homo sapiens) (UniProt Q99828). The assay is described as follows: Primary qHTS for Identification of Calcium Integrin Binding Protein 1 (CIB1) Competitor (AID 1508620). Note: top concentration of the series differs between compounds. Particulars: CIB1-GST / FITC-alphaIIb peptide fluorescence polarization; series mostly up to 114 µM. The essentials: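 Fluorescence polarization competition: GST-tagged CIB1 (1 uM final) preincubated with compound 15 min at room temperature, then FITC-labelled alphaIIb peptide (100 nM final) added. After 15 min at room temperature, polarization read at Ex 480/Em 540.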
Calcium and integrin-binding protein 1 (Homo sapiens), sequence (Q99828 whole entry, looked up): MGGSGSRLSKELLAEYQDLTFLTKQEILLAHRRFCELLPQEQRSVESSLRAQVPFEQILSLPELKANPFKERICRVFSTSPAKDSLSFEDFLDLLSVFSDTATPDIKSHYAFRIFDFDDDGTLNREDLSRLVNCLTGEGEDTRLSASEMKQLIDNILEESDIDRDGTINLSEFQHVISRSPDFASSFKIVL
(In general: In qHTS, concentration-response curves come from the screen itself.)
As for `Cc1cc(C)nc(NC(=S)N2CCN(c3cccc4nccn34)CC2)c1`, the Potency result is “inactive”.
For `Cc1cc(-c2nnc3n2CCCCC3)c(C)n1-c1cccc(C#N)c1` the value was “inactive”; for `O=S(=O)(c1ccc(F)cc1)N1CCN(S(=O)(=O)c2ccc3c(c2)OCCO3)CC1`, “inactive”; for `Cn1nnnc1Sc1ncnc2scc(-c3cccc(C#N)c3)c12`, “inactive”.
For `CCOc1ccc(CCNC(=O)CN(C)C)cc1OCC` the value was “inactive”; for `Cc1ccc(OCCn2c(CCNC(=O)C3CCCCC3)nc3ccccc32)cc1`, “inactive”; for `Fc1cc(Nc2nc(-c3ccncc3)nc3ccccc23)ccc1-c1cc(F)c(F)c(F)c1`, “inactive”.
With `CCCN1CCN(c2cccc(Nc3nn4c(=O)c5ccccc5nc4s3)c2)CC1` the entry was “inactive”.
With `COc1ccc(C(=O)c2ccc(-c3no[n+]([O-])c3C#N)cc2)cc1`, the Potency entry was “inactive”.
For `Cc1ccc(OCCn2c(CCNC(=O)C3CCCCCC3)nc3ccccc32)cc1` the value was “inactive”; for `CSc1ccc(CNc2ncnc3ccc(-c4c(C)noc4C)cc23)cc1`, “inactive”.
For `Oc1ccc(CNc2ccccc2C(F)(F)F)c2cccnc12` the value was “inactive”.
Take `CCOC(=O)C1CCN(C(=O)C2(NC(=O)Nc3ccccc3Cl)CCC2)CC1`: the Potency entry was “inactive”.
With `Cc1cc2c(s1)c1c(C)nn(Cc3ccccc3F)c(=O)c1n2C` the entry was “inactive”.
As for `COc1cc2ncnc(N(C)Cc3csc(C)n3)c2cc1-c1ccc2c(c1)OCO2`, the Potency result is “inactive”.
With `COc1ccc(-n2cnc3c(c2=N)C(c2cccc(OC)c2)c2c(ccc4ccccc24)O3)cc1` (stereo not drawn) the entry was “inactive”.
With `COc1ccccc1-c1nnc2n1N=C(c1c(OC)cccc1OC)CS2` the entry was “inactive”; with `Cc1ccc(OCCn2c(CCNC(=O)C3CCCC3)nc3ccccc32)cc1`, “inactive”; with `Clc1ccccc1-c1ccc2ncnc(NCc3cccs3)c2c1`, “inactive”.
With `Cc1cc2c(s1)c1cnn(Cc3c(F)c(F)c(C(F)(F)F)c(F)c3F)c(=O)c1n2C`, the Potency result was “inactive”.
With `O=C(Nc1ccc(-n2ccnc2)c(F)c1)Nc1nnc(-c2ccncc2)s1` the entry was “inactive”; with `COc1cc(Cn2ncc3c4sc(C)cc4n(C)c3c2=O)cc(OC)c1`, “inactive”; with `COc1cc(-c2nc(Nc3ccc(F)c(F)c3)c3ccccc3n2)ccn1`, “inactive”.
